Test [1] has as its target Glutathione peroxidase 1 (Homo sapiens) (UniProt P07203). The experiment in a line: Primary qHTS Assay for Inhibitors of Recombinant Selenoprotein Glutathione Peroxidase 1 (GPX1) (AID 1845191). Also: potency is read from the fitted curve at half-maximal effect. Summed up:
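NADPH consumption tracked by fluorescence at 340/450 nm between t=0 and t=15 min, room temperature. Final mix: 10 nM GPX1, 100 nM glutathione reductase, 1 mM GSH, 0.5 mM NADPH, 0.5 mM cumene hydroperoxide, 0.01% BSA; 30 min compound–enzyme preincubation.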
(In qHTS, concentration-response curves come from the screen itself.)

Test [2] concerns the target Phospholipid hydroperoxide glutathione peroxidase GPX4 (Homo sapiens) (UniProt P36969). The experiment in a line: Primary qHTS Assay for Inhibitors of Recombinant Selenoprotein Glutathione Peroxidase 4 (GPX4) (AID 1845192). Summed up:
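NADPH consumption followed by fluorescence at 340/450 nm, t=0 and after 15 min at room temperature. Reaction started with cumene hydroperoxide (0.5 mM final) after 30 min compound–GPX4 preincubation; final 200 nM GPX4, 100 nM GR, 1 mM GSH, 0.5 mM NADPH.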

This note sets out measurements from PubChem BioAssay (NCATS).

Results filed as inconclusive are left out. Where a call stands in place of a potency, no number is given. The source made the active and inactive calls. Calls follow the shape of the dose curve; as a rule, active = well fitted inhibition curve with a large enough effect; inconclusive = small, poorly fitted or top-dose-only effect; inactive = flat fitted curve, though single readings scatter.
Also: nearly all actives have a fitted effect of over 65% in size.

Glutathione peroxidase 1 (Homo sapiens), sequence (P07203 whole entry, looked up): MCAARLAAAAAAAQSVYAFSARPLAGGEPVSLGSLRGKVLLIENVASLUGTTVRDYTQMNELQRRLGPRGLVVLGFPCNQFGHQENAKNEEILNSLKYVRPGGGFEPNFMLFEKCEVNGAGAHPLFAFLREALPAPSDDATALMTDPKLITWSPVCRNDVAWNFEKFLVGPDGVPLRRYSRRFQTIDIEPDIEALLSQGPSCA
Phospholipid hydroperoxide glutathione peroxidase GPX4 (Homo sapiens), sequence (P36969 whole entry, looked up): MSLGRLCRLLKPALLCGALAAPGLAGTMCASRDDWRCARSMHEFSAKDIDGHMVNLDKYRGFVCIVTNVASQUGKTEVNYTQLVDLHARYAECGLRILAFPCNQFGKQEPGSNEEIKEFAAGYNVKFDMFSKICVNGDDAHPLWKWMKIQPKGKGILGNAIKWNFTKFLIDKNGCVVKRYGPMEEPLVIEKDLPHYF

In the case of `Cc1c(Nc2ncccc2C(=O)O)cccc1C(F)(F)F`, the Potency result in test [1] and in test [2] was “inactive” each time.

For the compound `COc1ccc(-c2cc(=S)ss2)cc1`, the Potency in test [1] is 11.4 µM (active). In test [2], the Potency result is “inactive”.

Regarding `O=C(O)c1ccccc1Nc1cccc(C(F)(F)F)c1`, the Potency result in test [1] and in test [2] was “inactive” throughout.

Take `OC[C@H]1O[C@@H](n2cnc3c(NC4CCCC4)ncnc32)[C@H](O)[C@@H]1O`: the Potency entry in test [1] and in test [2] was “inactive” each time.

With `Fc1cccc(/C=N/N=C/c2cccc(F)c2)c1`, the Potency result in test [1] and in test [2] was “inactive” in each case.

Turning to `O=C(O)CNC(=O)C(CS)Cc1ccccc1` (stereo not given), the Potency result in test [1] and in test [2] was “inactive” throughout.

`CN=c1nc(-c2ccccc2)n(-c2ccccc2)s1`: the Potency result in test [1] and in test [2] was “inactive” throughout.

`O=C(CCSCc1ccco1)NNC(=O)N1Cc2ccccc2Oc2ccc(Cl)cc21`: the Potency result in test [1] and in test [2] was “inactive” each time.

`O=C(Nc1ccncc1)c1cc([N+](=O)[O-])ccc1Cl`: the Potency result in test [1] and in test [2] was “inactive” in each case.

On to `CCOC(=O)c1ccccc1O`, for which the Potency entry in test [1] and in test [2] was “inactive” in each case.

For the compound `O=c1[nH]c2cc([N+](=O)[O-])c([N+](=O)[O-])cc2[nH]c1=O`, the Potency entry in test [1] and in test [2] was “inactive” throughout.

On to `CC(=O)/C=C1\C(=O)N(C)c2ccccc21`, for which the Potency entry in test [1] and in test [2] was “inactive” in each case.

For `CCCCC#Cc1nc(NC)c2ncn([C@@H]3O[C@H](CO)[C@@H](O)[C@H]3O)c2n1`, the Potency result in test [1] and in test [2] was “inactive” throughout.

On to `NC(=O)C(c1ccccc1)(c1ccccc1)[C@@H]1CCN(CCc2ccc3c(c2)CCO3)C1`, for which the Potency entry in test [1] and in test [2] was “inactive” in each case.

For the compound `NCCCCC(=O)O`, the Potency result in test [1] and in test [2] was “inactive” each time.
